Results: PubChem BioAssay AID624330 (Southern Research Specialized Biocontainment Screening …, 2012)
In all, about 340,000 compounds went through this assay and about 2,100 (0.62%) were called active.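 Rule for the calls: active = first-screen hits whose inhibition reached a set limit at any dose in the follow-up dose series; inconclusive = inhibition above the set first-screen limit but never retested; inactive = the rest.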 The list is a sample of the results. Measured potencies and affinities stand elsewhere.

target: Rac GTPase-activating protein 1 (Homo sapiens) (UniProt Q9H0H5); test: MgcRacGAP GTPase-activating activity inhibitors, confirmation, biochemical, ADP Hunter fluorescence, primary and confirmatory (AID 624330); details: MgcRacGAP-stimulated Rac1 GTP hydrolysis, at 30 µM, hits give high values, GST-tagged Rac1 F28L mutant substrate;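 note: fluorescence reports GDP produced by GAP-driven GTP hydrolysis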
Sequence (Q9H0H5 whole entry, looked up): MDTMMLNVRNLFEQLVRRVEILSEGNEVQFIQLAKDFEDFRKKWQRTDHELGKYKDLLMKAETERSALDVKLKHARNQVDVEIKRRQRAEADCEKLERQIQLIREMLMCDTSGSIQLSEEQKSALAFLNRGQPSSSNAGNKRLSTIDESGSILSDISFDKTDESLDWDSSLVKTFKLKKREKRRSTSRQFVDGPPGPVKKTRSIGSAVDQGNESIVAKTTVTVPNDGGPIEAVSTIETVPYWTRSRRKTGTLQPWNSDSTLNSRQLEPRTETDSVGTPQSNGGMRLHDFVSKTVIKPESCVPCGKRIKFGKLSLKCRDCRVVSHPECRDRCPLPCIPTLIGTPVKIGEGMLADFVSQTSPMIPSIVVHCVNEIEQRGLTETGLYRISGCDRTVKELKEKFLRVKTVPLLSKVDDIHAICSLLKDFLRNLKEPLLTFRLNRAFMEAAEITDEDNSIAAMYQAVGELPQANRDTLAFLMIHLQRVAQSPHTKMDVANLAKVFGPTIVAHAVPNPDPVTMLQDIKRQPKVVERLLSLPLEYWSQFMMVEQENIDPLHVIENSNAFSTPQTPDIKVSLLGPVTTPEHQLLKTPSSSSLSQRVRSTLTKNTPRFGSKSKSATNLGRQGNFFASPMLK

inhibition, inactive:
Cc1cc(C(=O)CSc2ccc3c(c2)OCCO3)c(C)n1C1CC1 6.62%
COc1ccc(C(=O)/C=C/c2ccccc2OC)c(OC(=O)c2ccc([N+](=O)[O-])cc2)c1 8.99%
COc1cccc(C2C(C(=O)c3cccs3)=C(O)C(=O)N2CCN2CCOCC2)c1 (configuration not stated) -8.26%
O=C(NCc1ccccc1Cl)C1CCC(=O)N1Cc1ccc(F)cc1 (configuration not stated) 11.4%
CN(CCOc1ccccc1)C(=S)Nc1ccc(OC(F)F)cc1 5.1%
O=C(c1ccc(Cl)cc1)N1CCN(C(=O)C2CCCCC2)CC1 7.43%
O=C1N/C(=C\c2ccccc2)C(O)=C1C=NCc1ccccc1 3.17%
O=C1N/C(=C/c2ccc(Br)cc2)C(O)=C1C=NCc1ccccc1 3.27%
COc1cc(NC(=O)CN2CCC(C(N)=O)(N3CCCCC3)CC2)c(OC)cc1Cl 0.16%
COc1cc(/C=N/NC(=O)c2c(-c3ccccc3)noc2C)cc(OC)c1OC 7.95%
CCCOc1ccc(/C=N/NC(=O)c2c(-c3ccccc3)noc2C)cc1OC 7.42%
CCOc1ccc(/C=N/NC(=O)c2c(-c3ccccc3)noc2C)cc1 10.9%
Cc1onc(-c2ccccc2)c1C(=O)N/N=C/c1cccc(O)c1 8.34%
CCOC(=O)c1c(C)n(C)c2cc(Br)c(C)cc12 -1.61%
CCc1nnc(NS(=O)(=O)c2ccc(N=Cc3c(C)[nH]n(-c4cccc(Cl)c4)c3=O)cc2)s1 9.47%
Cc1nn(C)cc1CNC(=O)c1ccccc1Br -6.9%
CC(Oc1ccc2ccc(=O)oc2c1)C(=O)c1ccccc1 (configuration not stated) 8.03%
CN(C)CCNC(=O)c1c(NC(=O)c2ccccc2)sc2c1CCCC2 11.8%
NCCNC(=O)c1c(NC(=O)c2ccccc2)sc2c1CCCC2 10.3%
CCCC(=O)Nc1cc(C)c(NC(=O)c2ccncc2)cn1 1.4%
CCOc1ccccc1NC(=O)COC(=O)C1CCC1 6.3%
O=C1OC2(CCCC2)OC(=O)C1=Cc1c[nH]c2ccccc12 10.5%
O=C1CCCC(=O)C1=Cc1c[nH]c2ccccc12 8.99%
O=C(O)Cn1cc(/C=C2/NC(=O)N(c3ccc(Cl)cc3)C2=O)c2ccccc21 8.99%
O=C(O)Cn1cc(/C=C2\SC(=O)N(c3ccccc3)C2=O)c2ccccc21 0.86%
Clc1ccc(-c2csc(Nc3ccccc3)[n+]2Cc2ccco2)c(Cl)c1 4.62%
COC(=O)c1c(C(=O)OC)c2ccccn2c1C(=O)c1ccc([N+](=O)[O-])cc1 -6.01%
Cc1nc2ccc(N)cc2s1 5.78%
Nc1cccc(-c2nc3ccc(N)cc3s2)c1 10.5%
Nc1nc2ccc(Br)cc2s1 1.67%
Nc1ccc(-c2nc3cc(N)ccc3s2)cc1 7.4%
Nc1ccc2nc(-c3ccccc3)sc2c1 4.03%
Nc1ccc2sc(N)nc2c1 19.6%
COc1cccc(NC(=O)CN(C)C(=O)/C=C/c2ccc3ccccc3n2)c1 0.53%
COc1ccc(-c2nc(N3CCOCC3)nc3n[nH]c(N)c23)cc1 -3.94%
COc1ccc(CCN(C)C2CCCN(S(=O)(=O)c3ccccc3)C2)cc1OC (configuration not stated) 10.3%
O=C(CSc1ncn[nH]1)Nc1ccc(Cl)c(Cl)c1 12.3%
O=C(O)/C=C/C(=O)Nc1ccc(OCc2ccccc2)cc1 11.5%
CCOc1[nH]n(-c2ccc(Cl)cc2)c(=O)c1C=NCc1cccnc1 7.22%
O=C1OCC/C1=C\c1ccccc1 5.73%
CC1CCCC(=C\c2ccccc2)/C1=N/O (configuration not stated) 9.75%
CC1CCC/C(=C\Nc2ccc(C(=O)O)cc2)C1=O (configuration not stated) -1.76%
O=C1OCCC1=Cc1ccccc1 -4.26%
O=C(NC1CCS(=O)(=O)C1)c1cnccn1 (configuration not stated) 6.19%
O=C(c1scc2c1CCCC2)N1CCOCC1 5.17%
O=C(Nn1c(-c2ccc(Br)cc2)nc2ccccc2c1=O)c1cccnc1 2.47%
CCCN(CCC)CC(O)CN1C(=O)NC(C)(C)C1=O (configuration not stated) -0.64%
COc1ccc(C(=O)CSc2nnc(-c3cccnc3)n2Cc2ccco2)cc1 9.77%
CCCCC(=O)NCc1ccc2c(c1)cc(C)n2C 7.65%
CCCCn1c(N)nc2ccccc21 1.51%
Cc1ccc(N2CC(C(=O)NC(C)CCc3ccccc3)CC2=O)cc1 (configuration not stated) 1.14%
Cc1cc(OCn2ccc(C(=O)O)n2)ccc1Cl 15.5%
O=C(O)c1ccccc1C(=O)N1CCN(Cc2ccc3c(c2)OCO3)CC1 6.42%
CCNC(=S)N1CCN(Cc2ccc3c(c2)OCO3)CC1 3.54%
O=C(c1cccc2ccccc12)N1CCN(Cc2ccccc2F)CC1 30.9%
O=C(c1ccccc1)c1ccccc1C(=O)N1CCN(Cc2ccccc2F)CC1 15.4%
CCCNC(=S)N1CCN(Cc2ccc3c(c2)OCO3)CC1 23.5%
O=C(c1ccccc1Cl)N1CCN(Cc2ccc3c(c2)OCO3)CC1 1.05%
O=C(/C=C/c1cccc(F)c1)N1CCN(c2ccccn2)CC1 6.78%
CCOc1ccc(OCCC(=O)Nc2ccc(N3CCOCC3)cc2N2CCOCC2)cc1 4.37%
COC(=O)c1ccsc1NC(=O)CN1CCN(c2ncccn2)CC1 -6.48%
O=C(CSc1nc2ncc(Cl)cc2[nH]1)N1CCC(Cc2ccccc2)CC1 5.18%
O=C(COc1ccccc1[N+](=O)[O-])Nc1cccc(Cl)c1N1CCOCC1 9.17%
COc1cc(CNc2cc(C)ccc2C)cc(OC)c1OC 6.31%
COc1ccccc1CNc1cc(-c2ccccc2)ccc1OC 7.7%
COc1cccc(CNc2nn[nH]n2)c1OC 3.59%
COc1cc(OC)c(OC)cc1CNc1cc(C)ccc1OC 14.2%
COc1ccc(CNc2cc(C)ccc2C)c(OC)c1OC 14.2%
COc1ccccc1CNc1cc(C)ccc1C -1.27%
O=C(c1nn2c(C(F)(F)F)cc(-c3ccccc3)nc2c1Cl)N1CCN2CCCC2C1 (configuration not stated) 3.99%
CC(C)c1ccc(NC(=O)NC2CCN(CC(=O)Nc3cccc4ccccc34)CC2)cc1 13.1%
CNC(=O)C[C@H]1C(=O)N(C2CCCCC2)C[C@@H]1CSC 16.8%
Cc1ccccc1Nc1ncnc2c1cnn2C 12.2%
O=C(c1ccc(Cl)c(S(=O)(=O)N2CCOCC2)c1)N1CCCC1 3.9%
O=C(N1CCCCC1)N1CCN(S(=O)(=O)c2ccc(Cl)cc2)CC1 4.45%
C=CCNc1nc2c3ccccc3n(C(C)=O)c2s1 24.6%
CC(=O)n1c2ccccc2c2nc(NC(C)C)sc21 5.24%
COc1cc(C(=O)NCc2nnc(SCC(=O)N3CCCCC3)o2)cc(OC)c1OC 6.92%
CC1=CC(=O)C=C/C1=C(/c1ccc(O)cc1C)c1ccccc1S(=O)(=O)O 9.36%
CC1=C/C(=C(\c2ccc(O)c(C)c2)c2ccccc2S(=O)(=O)O)C=CC1=O 3.41%
CC1=C/C(=C(/c2ccc(O)c(C)c2)c2ccccc2S(=O)(=O)O)C=CC1=O 19.7%
Cc1cc(C(=O)CS(=O)(=O)c2ccccc2)cc(C)c1O 10.7%
COc1cc(OC)cc(C(C(=O)NCc2ccccc2)N(Cc2ccco2)C(=O)c2ccno2)c1 (configuration not stated) 5.98%
CCc1cc2c(C)ccc(C)c2nc1SCC(=O)Nc1c(C)[nH]c(=O)[nH]c1=O -14.5%
CCOC(=O)/C(=N\Nc1ccccc1)P(=O)(c1ccccc1)c1ccccc1 5.15%
COc1ccc(C(CNC(=O)CSc2ccccc2C)N(C)C)cc1 (configuration not stated) 6.46%
COC(=O)c1c(NC(=O)CSc2nnnn2-c2ccccc2)sc2c1CCC(C(C)(C)C)C2 (configuration not stated) 5.4%
CC1CCC/C=C/C(=O)c2c(O)cc(O)cc2CC(=O)O1 (configuration not stated) -7.81%
CC1CCCC=CC2CC(OC(=O)CN(C)C)CC2C(O)C=CC(=O)O1 (configuration not stated) 3.18%
COc1ccccc1NC(=O)/C(C#N)=C/c1cccnc1 4.24%
Cc1ccccc1NC(=O)/C(C#N)=C\c1cccnc1 16.7%
CCCOc1ncnc2c1[nH]c1ccc(OC)cc12 5.1%
Cc1cc(O)ccc1NC(=S)NC(=O)c1cncc(Br)c1 11%
CC(C)CCNC(=O)c1cccc(C(=O)NCCC(C)C)c1 9.34%
N/C(=N\N=C\c1cccc(O)c1)c1nonc1N 7.37%
C(=N\N=C\c1ccccc1)/c1ccccc1 5.71%
COc1ccc(/C=N/N=C(\N)c2nonc2N)cc1OC 0.88%
COc1ccc(/C=N/N=C(\N)c2nonc2N)cc1 6.95%
Cc1ccc(/C=N/N=C/c2ccc(C)cc2)cc1 4.21%
COc1cc(/C=N/N=C(\N)c2nonc2N)cc(OC)c1O 19.5%
COc1ccc(C(=O)NN=C2CCCC2)cc1OC -4.29%
CC(C)NC(=O)N(C)C[C@H]1Oc2ccc(NC(=O)Cc3ccccc3)cc2C(=O)N([C@H](C)CO)C[C@@H]1C -4.37%
